About 7,900 targets were measured; listed, in parts, are those with a hit and a random draw of the rest. About 0.6% of all pairs of compound and target were hits. A number with no mark means an inactive call.
What was measured:
Assay in all cases: log2 fold change, soluble protein after heating vs DMSO (PISA); higher = thermal stabilisation; K562 cells, 10 uM, 30 min; active = over 0.2 and 3.5 SD of the protein, either way, in both replicates (recomputed)
saracatinib = compound: CN1CCN(CCOc2cc(OC3CCOCC3)c3c(Nc4c(Cl)ccc5c4OCO5)ncnc3c2)CC1 [saracatinib]
Method in brief: (§1)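 K562 cells at 2×10^6 cells/mL were exposed to 10 μM compound for 30 min, then aliquots were heated for 3 min across 48°C-58°C, pooled, and extracted in PBS containing 0.5% NP-40 at 4°C. The supernatant after 21,000xg for 90 min was taken as soluble protein and measured by TMTpro 16plex LC-MS/MS with channel sums equalised. Thermal stability is reported relative to control samples, with values from duplicates. Fold changes are given on a log2 scale.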

sotrastaurin = compound: CN1CCN(c2nc(C3=C(c4c[nH]c5ccccc45)C(=O)NC3=O)c3ccccc3n2)CC1 [sotrastaurin]
Method in brief: as §1

alvocidib = compound: CN1CC[C@H](c2c(O)cc(O)c3c(=O)cc(-c4ccccc4Cl)oc23)[C@H](O)C1 [alvocidib]
Method in brief: as §1

Tubastatin A = compound: CN1CCc2c(c3ccccc3n2Cc2ccc(C(=O)NO)cc2)C1 [Tubastatin A]
Method in brief: as §1

[1] = compound: CNC(=O)C1=CC=CC=C1NC2=NC(=NC=C2Cl)NC3=C(C=C(C=C3)N4CCOCC4)OC
Method in brief: as §1

defactinib = compound: CNC(=O)c1ccc(Nc2ncc(C(F)(F)F)c(NCc3nccnc3N(C)S(C)(=O)=O)n2)cc1 [defactinib]
Method in brief: as §1

rucaparib = compound: CNCc1ccc(-c2[nH]c3cc(F)cc4c3c2CCNC4=O)cc1 [rucaparib]
Method in brief: as §1

[2] = compound: CNc1nc(-c2ccc3c(N)n[nH]c3c2)cc(N2C[C@@H](C(=O)NC3CCCCC3)CC[C@H]2C)n1
Method in brief: as §1

encorafenib = compound: COC(=O)N[C@@H](C)CNc1nccc(-c2cn(C(C)C)nc2-c2cc(Cl)cc(NS(C)(=O)=O)c2F)n1 [encorafenib]
Method in brief: as §1

[3] = compound: COC(=O)[C@H](CCSC)NC(=O)C1=C(C=C(C=C1)NC[C@H](CS)N)C2=CC=CC=C2
Method in brief: as §1

[4] = compound: COC1=CC=C(C=C1)CN2C=CC3=C2C=C(C=C3)C(=O)NO
Method in brief: as §1

filanesib = compound: CON(C)C(=O)N1N=C(c2cc(F)ccc2F)S[C@@]1(CCCN)c1ccccc1 [filanesib]
Method in brief: as §1

zotarolimus = compound: CO[C@H]1C[C@@H]2CC[C@@H](C)[C@@](O)(O2)C(=O)C(=O)N2CCCC[C@H]2C(=O)O[C@H]([C@H](C)C[C@@H]2CC[C@H](n3cnnn3)[C@H](OC)C2)CC(=O)[C@H](C)/C=C(\C)[C@@H](O)[C@@H](OC)C(=O)[C@H](C)C[C@H](C)/C=C/C=C/C=C/1C [zotarolimus]
Method in brief: as §1

idasanutlin = compound: COc1cc(C(=O)O)ccc1NC(=O)[C@@H]1N[C@@H](CC(C)(C)C)[C@](C#N)(c2ccc(Cl)cc2F)[C@H]1c1cccc(Cl)c1F [idasanutlin]
Method in brief: as §1

alisertib = compound: COc1cc(Nc2ncc3c(n2)-c2ccc(Cl)cc2C(c2c(F)cccc2OC)=NC3)ccc1C(=O)O [alisertib]
Method in brief: as §1

[5] = compound: COc1cc2nc(-c3cc(F)ccc3O)nc(N[C@@H]3CNC[C@H]3C(C)(C)O)c2cc1OC
Method in brief: as §1

gefitinib = compound: COc1cc2ncnc(Nc3ccc(F)c(Cl)c3)c2cc1OCCCN1CCOCC1 [gefitinib]
Method in brief: as §1

[6] = compound: COc1cccc2cc(-c3nc([C@H]4CC[C@H](C(=O)O)CC4)n4ncnc(N)c34)[nH]c12
Method in brief: as §1

lapatinib = compound: CS(=O)(=O)CCNCc1ccc(-c2ccc3ncnc(Nc4ccc(OCc5cccc(F)c5)c(Cl)c4)c3c2)o1 [lapatinib]
Method in brief: as §1

pictilisib = compound: CS(=O)(=O)N1CCN(Cc2cc3nc(-c4cccc5[nH]ncc45)nc(N4CCOCC4)c3s2)CC1 [pictilisib]
Method in brief: as §1

UniProt P40617, sequence (P40617 whole entry, looked up): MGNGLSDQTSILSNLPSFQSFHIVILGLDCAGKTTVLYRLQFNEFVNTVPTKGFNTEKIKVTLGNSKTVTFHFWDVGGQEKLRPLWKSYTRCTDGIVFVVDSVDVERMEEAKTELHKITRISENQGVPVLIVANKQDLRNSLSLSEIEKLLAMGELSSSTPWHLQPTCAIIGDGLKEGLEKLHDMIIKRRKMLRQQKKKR
UniProt Q96KE9, sequence (Q96KE9 whole entry, looked up): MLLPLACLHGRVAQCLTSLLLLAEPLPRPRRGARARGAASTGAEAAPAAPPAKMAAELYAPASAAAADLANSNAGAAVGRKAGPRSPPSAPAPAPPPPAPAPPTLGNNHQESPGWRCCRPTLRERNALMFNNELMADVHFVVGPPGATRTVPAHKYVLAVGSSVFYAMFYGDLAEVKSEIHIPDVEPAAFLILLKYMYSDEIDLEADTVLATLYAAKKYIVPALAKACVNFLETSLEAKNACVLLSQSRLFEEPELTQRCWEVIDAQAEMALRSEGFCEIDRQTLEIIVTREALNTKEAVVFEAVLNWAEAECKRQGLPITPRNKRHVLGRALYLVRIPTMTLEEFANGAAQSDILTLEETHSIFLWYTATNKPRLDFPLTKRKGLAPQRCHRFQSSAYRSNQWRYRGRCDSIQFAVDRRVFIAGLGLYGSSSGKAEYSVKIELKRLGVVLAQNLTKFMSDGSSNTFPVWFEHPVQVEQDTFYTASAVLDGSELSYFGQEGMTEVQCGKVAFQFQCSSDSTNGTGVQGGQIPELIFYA
UniProt O14727, sequence (O14727 whole entry, looked up): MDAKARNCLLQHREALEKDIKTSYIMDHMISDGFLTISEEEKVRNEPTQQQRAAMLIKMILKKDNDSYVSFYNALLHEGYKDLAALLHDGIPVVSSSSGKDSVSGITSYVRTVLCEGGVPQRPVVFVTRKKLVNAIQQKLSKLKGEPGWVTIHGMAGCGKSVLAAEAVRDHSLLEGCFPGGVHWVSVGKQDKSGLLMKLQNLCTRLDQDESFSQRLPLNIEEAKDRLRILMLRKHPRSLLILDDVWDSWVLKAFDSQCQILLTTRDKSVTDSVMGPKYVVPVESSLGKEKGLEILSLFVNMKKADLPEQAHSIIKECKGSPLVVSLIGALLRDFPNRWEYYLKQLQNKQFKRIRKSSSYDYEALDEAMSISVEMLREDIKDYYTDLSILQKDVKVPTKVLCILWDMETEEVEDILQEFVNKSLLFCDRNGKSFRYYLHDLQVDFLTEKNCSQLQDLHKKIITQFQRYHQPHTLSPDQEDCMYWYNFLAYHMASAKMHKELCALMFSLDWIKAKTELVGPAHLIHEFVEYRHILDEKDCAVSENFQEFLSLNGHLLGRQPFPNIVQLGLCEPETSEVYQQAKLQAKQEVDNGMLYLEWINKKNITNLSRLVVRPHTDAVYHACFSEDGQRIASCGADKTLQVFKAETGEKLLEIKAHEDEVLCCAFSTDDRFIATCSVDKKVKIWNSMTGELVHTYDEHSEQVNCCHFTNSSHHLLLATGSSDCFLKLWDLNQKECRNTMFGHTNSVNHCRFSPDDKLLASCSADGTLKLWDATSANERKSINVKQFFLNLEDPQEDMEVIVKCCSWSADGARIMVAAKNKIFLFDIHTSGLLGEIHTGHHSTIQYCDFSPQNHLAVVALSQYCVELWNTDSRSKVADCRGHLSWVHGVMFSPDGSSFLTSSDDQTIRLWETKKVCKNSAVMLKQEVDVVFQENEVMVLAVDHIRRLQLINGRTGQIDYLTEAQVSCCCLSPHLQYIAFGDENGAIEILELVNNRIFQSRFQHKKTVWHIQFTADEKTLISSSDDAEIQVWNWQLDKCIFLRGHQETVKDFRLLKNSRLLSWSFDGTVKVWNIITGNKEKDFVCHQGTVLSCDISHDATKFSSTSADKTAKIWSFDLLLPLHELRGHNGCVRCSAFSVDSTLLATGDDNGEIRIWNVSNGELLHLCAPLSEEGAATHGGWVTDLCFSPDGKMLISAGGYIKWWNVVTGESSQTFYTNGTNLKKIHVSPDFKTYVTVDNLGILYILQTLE
UniProt Q93084, sequence (Q93084 whole entry, looked up): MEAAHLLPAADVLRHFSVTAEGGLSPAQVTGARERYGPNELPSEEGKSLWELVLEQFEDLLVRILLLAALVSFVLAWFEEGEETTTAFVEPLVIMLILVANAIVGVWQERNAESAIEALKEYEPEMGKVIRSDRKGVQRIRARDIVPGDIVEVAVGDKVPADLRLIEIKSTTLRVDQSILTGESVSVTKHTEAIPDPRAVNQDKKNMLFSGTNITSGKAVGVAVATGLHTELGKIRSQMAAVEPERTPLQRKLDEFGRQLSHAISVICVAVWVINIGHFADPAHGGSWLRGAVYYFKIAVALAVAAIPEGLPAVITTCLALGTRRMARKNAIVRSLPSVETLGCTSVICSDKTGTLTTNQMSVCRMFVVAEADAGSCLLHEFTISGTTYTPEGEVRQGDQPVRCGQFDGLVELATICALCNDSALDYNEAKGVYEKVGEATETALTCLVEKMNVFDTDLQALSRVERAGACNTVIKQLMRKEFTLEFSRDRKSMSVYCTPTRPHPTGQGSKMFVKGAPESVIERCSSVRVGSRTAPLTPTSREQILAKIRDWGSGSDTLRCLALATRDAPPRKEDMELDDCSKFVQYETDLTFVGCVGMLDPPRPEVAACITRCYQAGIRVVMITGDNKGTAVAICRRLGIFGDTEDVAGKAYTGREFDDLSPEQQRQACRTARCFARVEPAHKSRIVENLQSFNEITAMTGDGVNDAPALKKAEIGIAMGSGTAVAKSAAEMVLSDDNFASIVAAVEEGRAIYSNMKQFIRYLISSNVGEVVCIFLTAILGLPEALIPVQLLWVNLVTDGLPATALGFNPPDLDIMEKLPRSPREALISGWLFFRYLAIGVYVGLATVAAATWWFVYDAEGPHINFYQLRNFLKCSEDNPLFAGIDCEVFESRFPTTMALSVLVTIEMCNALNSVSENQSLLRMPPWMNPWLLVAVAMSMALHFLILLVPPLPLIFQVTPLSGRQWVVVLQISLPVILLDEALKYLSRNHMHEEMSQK
UniProt Q9H6S1, sequence (Q9H6S1 whole entry, looked up): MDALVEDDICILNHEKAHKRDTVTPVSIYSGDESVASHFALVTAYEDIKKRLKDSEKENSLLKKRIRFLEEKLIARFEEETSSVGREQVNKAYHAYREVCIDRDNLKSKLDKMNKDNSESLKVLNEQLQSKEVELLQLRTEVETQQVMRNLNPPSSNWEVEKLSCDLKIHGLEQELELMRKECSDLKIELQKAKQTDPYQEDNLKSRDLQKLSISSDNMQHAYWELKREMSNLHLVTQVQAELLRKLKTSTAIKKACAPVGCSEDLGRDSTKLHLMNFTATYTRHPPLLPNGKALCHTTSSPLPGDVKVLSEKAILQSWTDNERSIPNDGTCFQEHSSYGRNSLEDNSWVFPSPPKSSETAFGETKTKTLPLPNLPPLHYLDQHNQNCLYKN
UniProt Q92934, sequence (Q92934 whole entry, looked up): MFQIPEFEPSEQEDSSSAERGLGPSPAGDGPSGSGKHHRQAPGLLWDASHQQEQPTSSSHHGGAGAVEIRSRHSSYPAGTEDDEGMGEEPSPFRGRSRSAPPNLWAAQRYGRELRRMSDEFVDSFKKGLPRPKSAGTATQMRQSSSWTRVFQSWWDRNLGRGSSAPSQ
UniProt P18846, sequence (P18846 whole entry, looked up): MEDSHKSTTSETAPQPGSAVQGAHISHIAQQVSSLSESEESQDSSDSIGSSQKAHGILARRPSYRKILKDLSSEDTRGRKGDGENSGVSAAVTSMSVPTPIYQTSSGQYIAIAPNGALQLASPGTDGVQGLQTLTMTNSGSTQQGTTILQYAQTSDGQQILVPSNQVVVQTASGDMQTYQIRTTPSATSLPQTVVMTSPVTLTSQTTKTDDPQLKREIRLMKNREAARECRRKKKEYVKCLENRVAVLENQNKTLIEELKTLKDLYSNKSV
UniProt P55008, sequence (P55008 whole entry, looked up): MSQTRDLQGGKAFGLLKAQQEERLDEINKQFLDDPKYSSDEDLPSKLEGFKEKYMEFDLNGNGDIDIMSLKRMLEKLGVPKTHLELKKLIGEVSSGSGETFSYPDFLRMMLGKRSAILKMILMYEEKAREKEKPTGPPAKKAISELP
UniProt Q14CW9, sequence (Q14CW9 whole entry, looked up): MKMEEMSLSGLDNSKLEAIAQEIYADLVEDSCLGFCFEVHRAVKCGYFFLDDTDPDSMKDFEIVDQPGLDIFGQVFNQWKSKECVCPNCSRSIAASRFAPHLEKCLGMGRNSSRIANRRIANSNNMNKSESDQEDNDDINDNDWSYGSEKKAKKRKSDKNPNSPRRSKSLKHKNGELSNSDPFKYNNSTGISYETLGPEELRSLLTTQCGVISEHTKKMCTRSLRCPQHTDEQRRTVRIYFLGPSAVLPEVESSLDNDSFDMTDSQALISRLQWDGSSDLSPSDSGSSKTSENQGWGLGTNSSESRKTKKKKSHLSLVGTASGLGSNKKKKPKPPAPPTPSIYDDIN
UniProt Q9NWX5, sequence (Q9NWX5 whole entry, looked up): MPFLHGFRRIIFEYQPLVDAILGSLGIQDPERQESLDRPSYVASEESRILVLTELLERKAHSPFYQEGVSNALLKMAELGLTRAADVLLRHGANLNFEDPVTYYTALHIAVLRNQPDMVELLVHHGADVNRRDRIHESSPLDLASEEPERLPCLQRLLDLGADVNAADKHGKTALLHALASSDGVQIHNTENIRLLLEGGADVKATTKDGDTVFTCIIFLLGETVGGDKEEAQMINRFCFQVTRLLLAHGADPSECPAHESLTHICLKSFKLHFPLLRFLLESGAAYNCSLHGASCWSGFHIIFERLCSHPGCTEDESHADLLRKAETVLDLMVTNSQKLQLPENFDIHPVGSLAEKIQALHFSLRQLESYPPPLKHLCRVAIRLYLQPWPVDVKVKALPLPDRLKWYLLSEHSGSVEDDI
UniProt Q9NX38, sequence (Q9NX38 whole entry, looked up): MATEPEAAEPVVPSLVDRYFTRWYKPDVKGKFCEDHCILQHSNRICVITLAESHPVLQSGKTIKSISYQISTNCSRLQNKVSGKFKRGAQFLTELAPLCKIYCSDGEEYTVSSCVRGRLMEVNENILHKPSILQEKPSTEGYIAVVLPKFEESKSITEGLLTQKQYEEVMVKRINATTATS

Target	log2 fold change (saracatinib)	log2 fold change (sotrastaurin)	log2 fold change (alvocidib)	log2 fold change (Tubastatin A)	log2 fold change [1]	log2 fold change (defactinib)	log2 fold change (rucaparib)	log2 fold change [2]	log2 fold change (encorafenib)	log2 fold change [3]	log2 fold change [4]	log2 fold change (filanesib)	log2 fold change (zotarolimus)	log2 fold change (idasanutlin)	log2 fold change (alisertib)	log2 fold change [5]	log2 fold change (gefitinib)	log2 fold change [6]	log2 fold change (lapatinib)	log2 fold change (pictilisib)
AAMP (UniProt Q13685)	-0.002	0.006	-0.017	-0.049	0.022	-0.102	0.054	-0.014	-0.016	-0.009	-0.031	0.003	0.029	-0.052	-0.049	-0.027	0.026	0.033	0.024	-0.002
APAF1 (UniProt O14727)	-0.088	0	-0.026	–	0.109	0.082	0.103	0.032	0.158	0.05	-0.023	-0.066	-0.03	-0.068	0.08	0.279	-0.163	0.09	0.369	-0.04
AP2M1 (UniProt C9JTK4)	-0.109	0.055	0.203	-0.045	–	-0.053	0.07	-0.019	-0.048	0.193	0.016	0.132	-0.203	0.224	-0.177	–	0.005	0.123	–	–
AFDN isoform 1 (UniProt P55196)	-0.192	-0.047	-0.182	–	-0.025	0.021	0.009	-0.175	0.018	-0.302	-0.151	0.024	-0.01	0.019	0.127	–	–	0.074	–	-0.144
ABITRAM (UniProt Q9NX38)	0.035	-0.188	-0.107	-0.007	–	-0.164	-0.041	-0.243	0.025	-0.049	0.06	0.036	0.041	0.022	0.101	0.006	0.111	0.139	0.021	0.053
ATP2A3 isoform 2 (UniProt Q93084)	0.058	-0.007	-0.021	-0.022	-0.026	-0.021	-0.04	0.033	0.027	0.002	-0.016	-0.118	-0.009	-0.027	-0.082	-0.004	-0.029	0.02	-0.002	0.027
BTBD6 (UniProt Q96KE9)	-0.031	0.021	-0.143	0.211	-0.141	-0.131	0.327	0.082	-0.101	-0.009	–	-0.019	0.062	0.053	-0.058	0.194	0.03	-0.186	-0.072	0.143
BRAF (UniProt P15056)	0.029	-0.069	-0.059	0.007	-0.02	-0.058	0.013	-0.059	0.014	-0.037	-0.031	-0.05	-0.004	-0.047	0.007	-0.076	0.012	0.015	–	-0.061
BAD (UniProt Q92934)	0.021	0.273	0.005	–	-0.032	0.03	0.032	-0.016	-0.047	-0.004	-0.103	0.124	-0.073	-0.049	0.103	-0.016	0.115	0.068	-0.037	0.022
ADAMTS5 (UniProt Q9UNA0)	-0.107	-0.004	0.007	0.222	-0.13	-0.021	-0.04	-0.048	-0.136	0.028	0.295	-0.051	-0.063	-0.06	0.019	–	0.012	0.092	–	0.198
AKNA (UniProt Q7Z591)	–	-0.017	-0.066	–	-0.074	–	–	–	–	–	–	0.04	0.01	–	–	0.205	–	–	-0.059	–
ATXN7L3 isoform 2 (UniProt Q14CW9)	–	0.098	–	–	-0.038	–	0.669 (active)	–	0	–	-0.158	-0.02	–	0.193	-0.191	–	0.052	0.035	–	–
BAIAP2 isoform 4 (UniProt Q9UQB8)	–	0.147	-0.034	0.288	–	–	–	–	–	–	–	0.302	-0.184	–	–	–	–	–	–	–
ASB6 (UniProt Q9NWX5)	–	-0.029	–	–	-0.078	-0.033	0.124	–	-0.094	0.031	0.298	0.008	–	-0.029	-0.214	-0.083	-0.034	0	-0.055	0.157
AUH (UniProt Q13825)	0.184	–	0.016	0.152	0.003	-0.055	0.065	-0.062	-0.005	0.006	-0.107	–	0.009	-0.074	0.175	-0.036	–	0.034	0.056	-0.071
AIF1 (UniProt P55008)	–	0.025	–	–	0.15	0.032	–	–	–	-0.046	–	0.038	–	0.052	–	0.083	–	–	0.053	–
ATF1 (UniProt P18846)	–	-0.098	0.081	-0.068	-0.052	0.045	-0.128	–	-0.07	0.024	–	0.097	-0.51 (active)	-0.082	-0.101	-0.071	0.052	0.006	-0.011	-0.039
AMD1 (UniProt P17707)	–	-0.017	–	0.014	0.02	0.082	-0.08	–	0.023	0.042	-0.009	-0.128	–	-0.193	-0.023	0.024	0.041	0.058	-0.034	0.043
ARL4A (UniProt P40617)	–	–	–	–	–	–	–	–	–	–	–	–	–	0.056	0.042	–	–	0.094	–	–
ACTR3B (UniProt Q9P1U1)	–	–	–	-0.01	-0.004	0.037	–	–	–	-0.01	0.407 (active)	–	–	–	–	0.022	-0.213	–	-0.056	-0.021
AP2S1 (UniProt M0QZ21)	–	–	–	0.335	–	–	–	–	–	–	–	–	–	–	–	–	–	–	–	–
AZI2 (UniProt Q9H6S1)	–	-0.046	–	-0.078	0.453 (active)	0.018	-0.12	–	0.012	-0.093	–	0.006	–	–	–	–	0.227	–	–	–
AGAP3 isoform 4 (UniProt Q96P47)	–	-0.233	-0.011	0.166	-0.033	–	0.178	–	-0.104	–	-0.051	0.24	-0.02	0.12	-0.073	0.079	0.28	-0.1	0.038	–

— the supplement of paper PMC10849652
